Compounds without any hit were thinned out: in the full panel of roughly 83,000, 20% have a hit.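 Activity criterion: percent growth below 10, measured after cells in 96-well plates were exposed to a single compound concentration for 48 hours.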 A number with no mark means an inactive call. The source made the active and inactive calls.

One test deals with SW-620 colon. Nature of the test: NCI-60 one-dose screen, 48 h (100 = growth as untreated, 0 = no growth, -100 = all killed). The following applies: 10 µM unless noted.
`O=C(Nc1nc2ccc(C(F)(F)F)cc2s1)c1cc(Cl)ccc1O`: the growth was 12.8%.

Turning to `NC(N)=NC(N)=Nc1cc2ccccc2c2ccccc12`, the growth was 22.9%. As for `CC(=O)Oc1c2c(nc3c1c1ccccc1n3Cc1ccccc1)-c1ccccc1C2`, the growth was 98.8%.

`CN1C(=O)c2cc(Cl)nc3c(NC(=O)c4cccc(Cl)c4)c(Cl)c(NC(=O)c4cccc(Cl)c4)c1c23`: the growth was -58.3% (active). On the same count and under the same terms, the result for `CCOCCc1c(O)nc(SC)[nH]c1=O` reads 90.9%; that for `COc1ccc2[nH]c(=O)c(/C=C/C(=O)/C=C/c3ccc(O)c(OC)c3)cc2c1`, -24.8% (active); that for `CCOC(=O)c1c(C)nc2c(c1N)/C(=C/c1cccs1)C(=O)N2Cc1ccccc1`, 58%.

Consider `O=C(CCc1nnc2sc(OCc3ccccc3)nn12)c1nc2ccc([N+](=O)[O-])cc2[nH]1`, for which the growth was 107%. Same read-out and setting: as for `COc1ccc2c(c1)Oc1nc(N)c(C#N)c(N)c1C2Sc1ccc(O)cc1` (stereo unspecified), the figure is 68.6%. As for `O=C(Nc1nccs1)c1noc2ccccc12`, the growth is 98.8%.

With `Cc1cccc(C)c1NCc1nnc(-c2ccco2)o1`, the growth was 93.8%. As to `CCOC(=O)C1=C(C)n2nc(CC#N)c(C#N)c2NC1c1ccc(Cl)cc1` (stereo unspecified), the growth was 97.5%. On to `CCOc1ccccc1C(=O)/C=C/c1cc2ccccc2[nH]c1=O`, for which the growth was 4.2% (active). Still for that read-out and setting: as for `COc1cc(NC(=O)Nc2cnc(Nc3ccc(N4CCOCC4)cc3)nc2Oc2ccc(F)cc2)cc(OC)c1`, the figure is 82.7%.

Regarding `Cc1cc(Cl)cc(CN(Cc2ccccc2)Cc2c(O)ccc3ccccc23)c1O`, the growth is 105%. On the same count and under the same terms, the result for `NC[C@@H]1CCN(c2cc3c(cc2F)c(=O)n(N)c(=O)n3Cc2ccc(-c3ccccc3)cc2)C1` reads 84.2%. Still for that read-out and setting: the result for `O=C(/C(=C/c1ccc([N+](=O)[O-])cc1)SCc1ccc(F)cc1)c1ccc(Cl)cc1` reads 1.44% (active); that for `COc1ccc(Cl)c([N+](=O)[O-])c1`, 103%. For the compound `COc1cc(C)ccc1Oc1nc(Nc2ccc(N3CCOCC3)cc2)ncc1N=Cc1cc(C(F)(F)F)cc(C(F)(F)F)c1`, the growth is 80.5%. Same read-out and setting: as for `c1ccc(-c2cn3ccnc3c(-c3ccc4c(c3)ncn4C3CCCCC3)n2)cc1`, the figure is 110%. For the compound `Nc1c(C(=O)Nc2cccc3ccccc23)sc2nc3c(cc12)COCC3`, the growth was 24.9%. The same measure, in the same setting: as for `O=C1CCC23OC(C(O)c4ccccc4N12)C1C(Br)=NOC13` (stereo unspecified), the figure is 107%; as for `O=Cc1[nH]c(Sc2ccccc2)c2ccccc12`, 81.1%. Still for that read-out and setting: the result for `CCOC(=O)c1sc(/N=C2\NC(=O)/C(=C/c3ccc(N4CCN(C)CC4)cc3)S2)nc1C` reads 120%. The same measure, in the same setting: the result for `COc1cc(C2=NN(c3ccccc3)C(c3cccc(Nc4ccnc5cc(C(F)(F)F)ccc45)c3)C2)cc(OC)c1OC` (stereo unspecified) reads 94.8%; that for `COc1ccc(-c2cc(-c3nnc(SCC(=O)Nc4ccc(/C(C)=N\O)cc4)n3-c3ccccc3)c3cc(OC)ccc3n2)cc1`, 82.1%.

With `COc1ccc(OCC(=O)OC(C)C)cc1`, the growth was 94.4%.

With `CC1=C(CCCOC(=O)NCCCl)C2=C(C)C3(CC3)[C@@](C)(O)C(=O)C2=C1`, the growth was 80.3%. The same measure, in the same setting: as for `Nc1ccccc1NS(=O)(=O)c1ccc(Cl)cc1`, the figure is 99.3%; as for `N#Cc1ccc(C2C3=C(CCCC3=O)OC3=C2C(=O)c2ccccc2C3=O)cc1` (stereo unspecified), 49.3%. Same read-out and setting: as for `C=CCn1c(SCC(=O)Nc2ccc(C(=O)/C=C/c3cc(OC)c(OC)c(OC)c3)cc2)nnc1-c1ccccc1`, the figure is 73.2%; as for `NS(=O)(=O)c1ccc(C2C3=C(CCCC3=O)OC3=C2C(=O)c2ccccc2C3=O)cc1` (stereo unspecified), -45.4% (active).

Consider `COc1ccc2nc3nc4ccc[nH]c4cc3c2c1`, for which the growth is 95.7%. In the case of `COc1ccc(Nc2nc(SCC(C)C)nc(-c3ccc(F)cc3)c2C#N)cc1`, the growth was 47.9%. On the same count and under the same terms, as for `NC(=O)CN1C(=O)c2ccccc2C1=O`, the figure is 103%; as for `COc1cccc(C(=O)OCCn2nc3c4c(cccc42)C(=O)c2ccccc2-3)c1O`, 20.9%.

As to `c1ccc(-c2n(Cc3ccc4ccccc4n3)cc[n+]2Cc2ccc3ccccc3c2)cc1`, the growth is 8.55% (active).

Another test has as its system MCF7 breast. Described as above. As to conditions: 10 µM unless noted.
Consider `O=C(Nc1nc2ccc(C(F)(F)F)cc2s1)c1cc(Cl)ccc1O`, for which the growth is -1.08% (active). For `NC(N)=NC(N)=Nc1cc2ccccc2c2ccccc12`, the growth is 2.2% (active). On to `CC(=O)Oc1c2c(nc3c1c1ccccc1n3Cc1ccccc1)-c1ccccc1C2`, for which the growth is 51.1%. On the same count and under the same terms, the result for `CN1C(=O)c2cc(Cl)nc3c(NC(=O)c4cccc(Cl)c4)c(Cl)c(NC(=O)c4cccc(Cl)c4)c1c23` reads 18.1%. The same measure, in the same setting: as for `CCOCCc1c(O)nc(SC)[nH]c1=O`, the figure is 99.7%. Still for that read-out and setting: the result for `COc1ccc2[nH]c(=O)c(/C=C/C(=O)/C=C/c3ccc(O)c(OC)c3)cc2c1` reads 13%.

`CCOC(=O)c1c(C)nc2c(c1N)/C(=C/c1cccs1)C(=O)N2Cc1ccccc1`: the growth was 8.22% (active).

Turning to `COc1ccc2c(c1)Oc1nc(N)c(C#N)c(N)c1C2Sc1ccc(O)cc1` (stereo unspecified), the growth is 33.6%. Regarding `O=C(Nc1nccs1)c1noc2ccccc12`, the growth is 63.9%. The same measure, in the same setting: the result for `Cc1cccc(C)c1NCc1nnc(-c2ccco2)o1` reads 87.1%. Still for that read-out and setting: the result for `CCOC(=O)C1=C(C)n2nc(CC#N)c(C#N)c2NC1c1ccc(Cl)cc1` (stereo unspecified) reads 90.2%; that for `CCOc1ccccc1C(=O)/C=C/c1cc2ccccc2[nH]c1=O`, 3.4% (active). Same read-out and setting: the result for `COc1cc(NC(=O)Nc2cnc(Nc3ccc(N4CCOCC4)cc3)nc2Oc2ccc(F)cc2)cc(OC)c1` reads 91%. For `Cc1cc(Cl)cc(CN(Cc2ccccc2)Cc2c(O)ccc3ccccc23)c1O`, the growth was 85%. On to `NC[C@@H]1CCN(c2cc3c(cc2F)c(=O)n(N)c(=O)n3Cc2ccc(-c3ccccc3)cc2)C1`, for which the growth was 79.4%.

Take `O=C(/C(=C/c1ccc([N+](=O)[O-])cc1)SCc1ccc(F)cc1)c1ccc(Cl)cc1`: the growth is -21.8% (active). Same read-out and setting: the result for `COc1ccc(Cl)c([N+](=O)[O-])c1` reads 95.5%; that for `COc1cc(C)ccc1Oc1nc(Nc2ccc(N3CCOCC3)cc2)ncc1N=Cc1cc(C(F)(F)F)cc(C(F)(F)F)c1`, 46.4%; that for `c1ccc(-c2cn3ccnc3c(-c3ccc4c(c3)ncn4C3CCCCC3)n2)cc1`, 84.1%. For `Nc1c(C(=O)Nc2cccc3ccccc23)sc2nc3c(cc12)COCC3`, the growth was 18.7%. For the compound `O=C1CCC23OC(C(O)c4ccccc4N12)C1C(Br)=NOC13` (stereo unspecified), the growth is 96.5%. Consider `O=Cc1[nH]c(Sc2ccccc2)c2ccccc12`, for which the growth was 72.2%.

As to `CCOC(=O)c1sc(/N=C2\NC(=O)/C(=C/c3ccc(N4CCN(C)CC4)cc3)S2)nc1C`, the growth is 84%. On to `COc1cc(C2=NN(c3ccccc3)C(c3cccc(Nc4ccnc5cc(C(F)(F)F)ccc45)c3)C2)cc(OC)c1OC` (stereo unspecified), for which the growth was 80.6%. With `COc1ccc(OCC(=O)OC(C)C)cc1`, the growth is 93.8%. The same measure, in the same setting: as for `CC1=C(CCCOC(=O)NCCCl)C2=C(C)C3(CC3)[C@@](C)(O)C(=O)C2=C1`, the figure is 29.8%. Same read-out and setting: the result for `Nc1ccccc1NS(=O)(=O)c1ccc(Cl)cc1` reads 94%; that for `N#Cc1ccc(C2C3=C(CCCC3=O)OC3=C2C(=O)c2ccccc2C3=O)cc1` (stereo unspecified), 0.491% (active); that for `C=CCn1c(SCC(=O)Nc2ccc(C(=O)/C=C/c3cc(OC)c(OC)c(OC)c3)cc2)nnc1-c1ccccc1`, 13.6%. On the same count and under the same terms, as for `NS(=O)(=O)c1ccc(C2C3=C(CCCC3=O)OC3=C2C(=O)c2ccccc2C3=O)cc1` (stereo unspecified), the figure is -61.5% (active). As to `COc1ccc2nc3nc4ccc[nH]c4cc3c2c1`, the growth is 5.69% (active). With `COc1ccc(Nc2nc(SCC(C)C)nc(-c3ccc(F)cc3)c2C#N)cc1`, the growth was 29.1%. Regarding `NC(=O)CN1C(=O)c2ccccc2C1=O`, the growth is 95.3%.

As to `COc1cccc(C(=O)OCCn2nc3c4c(cccc42)C(=O)c2ccccc2-3)c1O`, the growth is 18.4%.

The record behind these values is PubChem BioAssay (NCI).
